In the supplement of paper PMC6953052:
Where “and” joins values, the source holds several entries; their conditions need not be identical. Equal entries are not always repeated. ± gives the standard deviation of the averaged measurements. The full ranking holds about 1,700 compounds; the median of “fraction of GFP-LC3-positive cells (≥5 vesicles/cell)” is about 0.43, and the highest 2% start at about 0.81. The sample as a whole holds a higher share of the highest values than the screen did.

tested on: CbCln3 Δex7/8/Δex7/8 GFP-LC3 cerebellar neuronal cells; assay: fraction of GFP-LC3-positive cells (≥5 vesicles/cell); higher = more autophagosome accumulation
Outline: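 By pin transfer, ~50 nL of compound in DMSO went in duplicate into 384-well plates holding 2 × 10^3 wild-type or mutant CbCln3 cerebellar cells per well that stably express GFP-LC3, followed by 24 h at 33 °C. The final 30 min included Hoechst 33342 and LysoTracker Red, and then came 3.2% PFA fixation and 10× imaging of three fields per well. Each value gives the fraction of cells above a vesicle threshold, averaged across duplicates, with CellProfiler counting GFP-LC3 vesicles and out-of-focus images left out. The threshold is 5 or more vesicles per cell.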

| SMILES | fraction of GFP-LC3-positive cells |
| --- | --- |
| CC1/C=C/C=C/CC/C=C/C=C/C=C/C=C/C(O[C@@H]2O[C@H](C)[C@@H](O)[C@H](N)[C@@H]2O)CC(O)C(C(=O)O)C(O)CC(=O)CC(O)C(O)CCC(O)CC(O)CC(O)CC(=O)OC(C)C(C)C1O (stereo partly drawn) [Nystatine] | 0.294 |
| CC(=O)Oc1ccccc1C(=O)Oc1ccccc1C(=O)O [Acetylsalicylsalicylic acid] | 0.354 |
| CC(=O)OCOC(=O)CN(CC(=O)OCOC(C)=O)c1ccccc1OCCOc1ccccc1N(CC(=O)OCOC(C)=O)CC(=O)OCOC(C)=O | 0.851 |
| COc1cc2nc(N3CCN(C(=O)c4ccco4)CC3)nc(N)c2cc1OC.Cl [Prazosin hydrochloride] | 0.669 |
| COc1cc2nc(N3CCN(C(=O)C4CCCO4)CC3)nc(N)c2cc1OC.Cl (stereo not drawn) [Terazosin hydrochloride] | 0.396 |
| COc1cc2nc(N3CCN(C(=O)c4ccco4)CC3)nc(N)c2cc1OC [prazocin] | 0.931 |
| CCCCC/C=C\C/C=C\C=C\[C@@H](O)C/C=C\CCCC(=O)O | 0.479 |
| Nc1nc2c(ncn2COCCO)c(=O)[nH]1 [Acyclovir] | 0.421 |
| Nc1nc2[nH]nnc2c(=O)[nH]1 [Azaguanine-8] | 0.845 |
| CCCOc1ccccc1-c1nc2[nH]nnc2c(=O)[nH]1 [zaprinast] | 0.222 |
| CN(C)CCOC(c1ccccc1)c1ccccc1.Cl [Diphenhydramine hydrochloride] | 0.531 |
| CCCCC[C@H](O)/C=C/C=C\C/C=C\CCCCC(=O)O | 0.403 |
| CCCCC(CC)CNC(=N)NC(=N)NCCCCCCNC(=N)NC(=N)NCC(CC)CCCC.Cl.Cl (stereo not drawn) [Alexidine dihydrochloride] | 0.537 |
| CCCNC(C)C(=O)Nc1ccccc1C.Cl (stereo not drawn) [Prilocaine hydrochloride] | 0.359 |
| C=CCOc1ccccc1OCC(O)CNC(C)C.Cl (stereo not drawn) [Oxprenolol hydrochloride] | 0.366 |
| Cl.OCCN1CCN(CC/C=C2/c3ccccc3Sc3ccc(Cl)cc32)CC1 [Zuclopenthixol hydrochloride] | 0.542 |
| O=c1cc(-c2ccc(O)cc2)oc2cc(O)cc(O)c12 [Apigenin] | 0.432 |
| CCCCCC(=O)/C=C/[C@H]1[C@H](O)CC(=O)[C@@H]1C/C=C\CCCC(=O)O [15-Keto-prostaglandin E2] | 0.471 |
| NS(=O)(=O)c1cc2c(cc1Cl)N=C(CSCc1ccccc1)NS2(=O)=O [Benzthiazide] | 0.293 |
| CS(=O)(=O)Nc1ccc([N+](=O)[O-])cc1Oc1ccccc1 [Nimesulide] | 0.391 |
| CC(C)NC[C@H](O)c1ccc(O)c(O)c1.Cl [(-)-Isoproterenol hydrochloride] | 0.349 |
| CN(C(=O)C(Cl)Cl)c1ccc(OC(=O)c2ccco2)cc1 [Diloxanide furoate] | 0.372 |
| Cl.c1ccc2c(c1)CCCC2C1=NCCN1 (stereo not drawn) [Tetrahydrozoline hydrochloride] | 0.357 |
| CC(C)C[C@H](NC(=O)[C@H]1CCCN1C(=O)OCc1ccccc1)C(=O)NCC(=O)NO | 0.442 |

| SMILES | fraction of GFP-LC3-positive cells |
| --- | --- |
| Cn1cc(C2=C(c3cn(CCCSC(=N)N)c4ccccc34)C(=O)NC2=O)c2ccccc21 | 0.854 ± 0.15 |
| CN(C)CCCn1cc(C2=C(c3c[nH]c4ccccc34)C(=O)NC2=O)c2ccccc21 | 0.583 and 0.599 |
| CN(C)CCC=C1c2ccccc2C=Cc2ccccc21.Cl [Cyclobenzaprine hydrochloride] | 0.513 |
| CC[C@]1(O)C[C@@H]2CN(CCc3c([nH]c4ccccc34)[C@@](C(=O)OC)(c3cc4c(cc3OC)N(C)[C@H]3[C@@](O)(C(=O)OC)[C@H](OC(C)=O)[C@]5(CC)C=CCN6CC[C@]43[C@@H]65)C2)C1.O=S(=O)(O)O [vinblastine] | 0.848 |
| CC/C=C\C/C=C\C/C=C\CCCCCCCCCCCC(=O)O [Docosatrienoic acid (22:3 n-3)] | 0.541 |
| CC/C=C\C/C=C\C/C=C\CCCCCCCCCCCC(=O)O | 0.417 |
| CC/C=C\C/C=C\C/C=C\CCCCCCCCCCCC(=O)O [Docosatrienoic acid (22:3 N-3)] | 0.466 |
| CC[N+](C)(C)c1cccc(O)c1.[Cl-] [Edrophonium chloride] | 0.407 |
| CC(C)NNC(=O)c1ccncc1.O=P(O)(O)O [Iproniazide phosphate] | 0.489 |
| CNCCCN1c2ccccc2CCc2ccccc21.Cl [Desipramine hydrochloride] | 0.486 |
| CN(C)CCOC(C)(c1ccccc1)c1ccccn1.O=C(O)CCC(=O)O (stereo not drawn) [Doxylamine succinate] | 0.314 |
| O=C(NCC1CCCCN1)c1cc(OCC(F)(F)F)ccc1OCC(F)(F)F (stereo not drawn) | 0.524 |
| c1ccc2[nH]c(-c3cscn3)nc2c1 [Tiabendazole] | 0.326 |
| CC[C@H]1[C@@H]2C=C[C@@H]3[C@H]4C/C=C\C(=O)NCCC[C@@H]5NC(=O)C(=C5O)C(=O)CC[C@@H]4C[C@@H]3[C@H]2C[C@H]1C [Ikarugamyin] | 0.921 |
| CCCCCCCC/C=C\CCCCCCCC(=O)NCCc1ccc(O)c(O)c1 [Oleoyl dopamine] | 0.611 |
| CCCCC/C=C\C=C\C(O)CCCCCCCC(=O)O (racemic) | 0.29 |
| CCOC(=O)[C@H](CCc1ccccc1)N[C@@H](C)C(=O)N1CCC[C@H]1C(=O)O.O=C(O)/C=C\C(=O)O [Enalapril maleate] | 0.395 |
| CCCCC[C@H](O)/C=C/C=C/C=C/[C@H](O)C/C=C\CCCC(=O)O [8(R),15(S)-DiHETE all trans] | 0.298 |
| CC[N+](CC)(CC)CCC(O)(c1ccccc1)C1CCCCC1.[Cl-] (stereo not drawn) [Tridihexethyl chloride] | 0.44 |
| CCCCCCCCCCCCCCCCOC[C@H](COP(=O)([O-])OCC[N+](C)(C)C)OC(=O)NC | 0.4228 ± 0.0025 |
| NC(=O)N/N=C/c1ccc([N+](=O)[O-])o1 [Nitrofural] | 0.493 |
| CCC1NC(=O)c2cc(S(N)(=O)=O)c(Cl)cc2N1 (stereo not drawn) [Quinethazone] | 0.417 |
| CN(C)CCCSC(=N)N.Cl.Cl [Dimaprit dihydrochloride] | 0.45 |
| Nc1nc(=O)[nH]cc1F [Flucytosine] | 0.296 |
